Screening results (PubChem BioAssay)
Pin1 inh = human Pin1 inhibition. Q13526. Pin1 FP peptide displacement, HiFluor488, 10 min. Potency, µM (top dose mostly 115 µM), usual class: inhibitors. 0.009% of 390,000 active; active = well fitted inhibition curve with a large enough effect in the polarisation, with a control signal flat, not every such curve was filed as active; inconclusive = small, poorly fitted or top-dose-only effect, or effect the other way, or a change in a side signal; inactive = no such curve, though single readings can be large or run the other way; the % refers to the polarisation
Target sequence (Q13526 whole entry, looked up): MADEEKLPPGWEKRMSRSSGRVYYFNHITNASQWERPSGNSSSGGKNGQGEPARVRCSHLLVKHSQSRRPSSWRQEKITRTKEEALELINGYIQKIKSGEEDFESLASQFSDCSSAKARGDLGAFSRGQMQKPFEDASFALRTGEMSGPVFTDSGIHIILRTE
PGK inhibitor = inhibitors of T. brucei phosphoglycerate kinase | P07378 | PGK/GAPDH coupled, Kinase-Glo luminescence, 60 min | Potency, µM (titrated, usually from 57.5 µM), most hits filed as inhibitors | 0.043% of 380,000 active | AID 602233; also: nearly all actives have a fitted effect of over 60% in size
Target sequence (P07378 whole entry, looked up): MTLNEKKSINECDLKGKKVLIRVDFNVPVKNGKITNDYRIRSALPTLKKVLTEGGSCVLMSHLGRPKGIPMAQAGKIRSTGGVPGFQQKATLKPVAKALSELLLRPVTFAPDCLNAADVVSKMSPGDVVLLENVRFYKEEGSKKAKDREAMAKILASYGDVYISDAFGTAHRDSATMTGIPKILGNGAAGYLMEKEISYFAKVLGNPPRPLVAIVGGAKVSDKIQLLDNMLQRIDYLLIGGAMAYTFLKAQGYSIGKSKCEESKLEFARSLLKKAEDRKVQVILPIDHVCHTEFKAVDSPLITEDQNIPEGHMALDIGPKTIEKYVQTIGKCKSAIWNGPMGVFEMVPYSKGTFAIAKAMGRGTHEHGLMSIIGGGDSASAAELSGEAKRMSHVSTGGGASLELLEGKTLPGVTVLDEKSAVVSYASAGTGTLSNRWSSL
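Luminescent ATP detection (Kinase-Glo Plus) follows a 60-minute room-temperature incubation, with wells lacking PGK as controls. Buffer: 100 mM TEA (pH 7.6), 5 mM MgCl2, 0.01% Tween-20. Coupling enzyme GAPDH (100 nM final) supplies unstable 1,3-BPG in-well.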
PI4K2A inh = inhibitors of human PI4K2A; purified PI4K2A, ADP-Glo luminescence, 1 h; hits give low values; activity change, negative = inhibition, % at 76.9 µM; 0.13% of 420,000 active; AID 1346378; in the data active = activity change below about -50%; inconclusive = mostly about -30% to -49%
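ADP-Glo luminescence measured ADP generated by PI4K2A enzyme (4 ug/mL before mixing) with 1.2 mM PI substrate (pre-mix) and 300 microM ATP (pre-mix). Tris pH7.5 buffer with MgCl2, Triton X-100; 1 h reaction at ambient temperature.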
PI5P4Ka inh = PI5P4K alpha (human) kinase inhibition; 1.2% of 330,000 active; P48426; max response, %; PI5P4Kalpha enzyme, ADP-Glo luminescence, 60 min; hits give low values; active = max response of -50% or lower; inconclusive = between -30% and -50%; inactive = -30% or higher; also: value at the top dose of about 77 µM
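ADP-Glo luminescence end-point read after a 60 min room-temperature kinase reaction of PI5P4Kalpha plus substrate, initiated with ATP at 5 microM final. Buffer: 0.038 M HEPES pH 7.4, EGTA, 0.1% CHAPS, 5% DMSO.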
Tb PFK inh-1 = blocks T. brucei phosphofructokinase; T. brucei PFK, ADP-Glo luminescence; Potency, µM (top dose mostly 57.5 µM), hits mostly inhibitors; 0.17% of 330,000 active; also: nearly all actives have a fitted effect of over 60% in size
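1.25 nM PFK with 0.5 mM F6P and 0.1 mM ATP in 0.1 M TEA pH 8.0, 5 mM MgCl2, incubated 45 min at room temperature; ADP measured by ADP-Glo luminescence; compounds titrated up to 57 uM.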
TbPFK ATP = orthogonal confirmation of T. brucei phosphofructokinase inhibitors. Potency, µM (top dose mostly 57.5 µM). 47% of 1,100 active. Tb PFK enzyme, ATP depletion, Kinase-Glo Plus luminescence. shares compounds with Tb PFK inh-1; calls by dose curve; also: nearly all actives have a fitted effect of over 60% in size
Tb PFK inh-2 = validation of T. brucei phosphofructokinase inhibitors | shares compounds with Tb PFK inh-1 | purified T. brucei PFK, ADP-Glo luminescence, 45 min | Potency, µM (highest dose often 57.5 µM), actives largely listed as inhibitors | 41% of 1,100 active | AID 504637; also: nearly all actives have a fitted effect of over 60% in size
Hits are given with their value. The full list was thinned out, with hits kept by preference. Unless noted, calls follow the shape of the dose curve; as a rule, active = well fitted curve in the direction sought with a large enough effect; inconclusive = small, poorly fitted or top-dose-only effect, or another doubt; inactive = no such curve, though single readings can be large; an effect the other way counts as inactive or inconclusive.

`COc1ccc(CC(=O)N(C)C2CCCN(Cc3ccccc3F)C2)cc1OC` (configuration not stated) gave Pin1 inh inactive, PGK inhibitor inactive, PI4K2A inh inactive, PI5P4Ka inh inactive and Tb PFK inh-1 inactive.
O=C1Nc2ccccc2Sc2ccccc21 was read as Pin1 inh inactive, PGK inhibitor inactive, PI4K2A inh inactive, PI5P4Ka inh inactive and Tb PFK inh-1 inactive.
`CSc1ccc(NC(=O)Nc2ccc(C(=O)NCC(=O)O)cc2)cc1` gave Pin1 inh inactive, PGK inhibitor inconclusive, PI4K2A inh inactive, PI5P4Ka inh inconclusive, Tb PFK inh-1 13µM, TbPFK ATP 8.5µM and Tb PFK inh-2 inconclusive.
`O=S(=O)(c1ccc(NC(=S)NCc2ccc(F)cc2)cc1)N1CCOCC1` gave Pin1 inh inactive, PGK inhibitor inactive, PI4K2A inh inactive, PI5P4Ka inh inactive, Tb PFK inh-1 24µM, TbPFK ATP 12µM and Tb PFK inh-2 30µM.
O=C1NC(=S)N(c2ccc(Br)cc2)C(=O)/C1=C/N1CCN(C(=O)c2ccco2)CC1 was read as Pin1 inh inconclusive, PGK inhibitor inactive, PI4K2A inh inactive, PI5P4Ka inh inconclusive and Tb PFK inh-1 inactive.
`Cc1cc(NC(=O)Nc2ccc(Cl)c(Cl)c2)n(-c2ccccc2)n1` gave Pin1 inh inactive, PGK inhibitor inactive, PI4K2A inh inactive, PI5P4Ka inh inactive, Tb PFK inh-1 19µM, TbPFK ATP inconclusive and Tb PFK inh-2 inactive.
For COc1ccc(C(=O)OCC(=O)NCc2ccco2)cc1OC the results were Pin1 inh inconclusive, PGK inhibitor inactive, PI4K2A inh inactive, PI5P4Ka inh inactive, Tb PFK inh-1 inconclusive, TbPFK ATP inconclusive and Tb PFK inh-2 inconclusive.
For O=C(NCC(F)(F)F)c1ccc(S(=O)(=O)Nc2ccccc2N2CCCC2)cc1 the results were Pin1 inh inactive, PGK inhibitor inactive, PI4K2A inh inactive, PI5P4Ka inh inactive, Tb PFK inh-1 inconclusive, TbPFK ATP inactive and Tb PFK inh-2 inconclusive.
Screening CCOC(=O)C1(c2ccccc2)CCN(CCc2ccc(NC(=O)CCC(=O)O)cc2)CC1 returned Pin1 inh inactive, PGK inhibitor inactive, PI4K2A inh inactive and PI5P4Ka inh inactive.
O=S(=O)(c1ccc2nc(COc3ccc(Cl)cc3Cl)[nH]c2c1)N1CCOCC1 was read as Pin1 inh inactive, PGK inhibitor inactive, PI4K2A inh inactive, Tb PFK inh-1 inconclusive, TbPFK ATP inconclusive and Tb PFK inh-2 inconclusive.
For O=c1ccc2c(-c3ccccc3)c3ccc(O)cc3oc-2c1 the results were Pin1 inh inconclusive, PGK inhibitor inactive, PI4K2A inh inactive, PI5P4Ka inh inconclusive, Tb PFK inh-1 12µM, TbPFK ATP inactive and Tb PFK inh-2 inactive.
For COC(=O)c1ccc(-c2noc(CN(C)CCC3CCCCO3)n2)cc1 (configuration not stated) the results were Pin1 inh inactive, PGK inhibitor inactive, PI4K2A inh inactive, PI5P4Ka inh inactive, Tb PFK inh-1 inconclusive, TbPFK ATP inactive and Tb PFK inh-2 inconclusive.
For Cc1cc(C(=O)Nc2ccccc2)nn1C(C)(C)C the results were Pin1 inh inactive, PGK inhibitor inactive, PI4K2A inh inactive, PI5P4Ka inh inactive and Tb PFK inh-1 inactive.
Cc1cc(NS(=O)(=O)c2ccc(NC(=O)Cc3ccc([N+](=O)[O-])cc3)cc2)nc(C)n1 was read as Pin1 inh inactive, PGK inhibitor inactive, PI4K2A inh inactive, PI5P4Ka inh inactive, Tb PFK inh-1 8.49µM, TbPFK ATP 3.79µM and Tb PFK inh-2 6.01µM.
COc1cc(CNC(=O)CCCC/C=C/C(C)C)ccc1O was read as Pin1 inh inactive, PGK inhibitor inactive, PI4K2A inh inactive, PI5P4Ka inh inactive and Tb PFK inh-1 inconclusive.
Oc1ccc(/C=N/Nc2nccnc2Cl)cc1 was read as Pin1 inh inactive, PGK inhibitor 11µM, PI4K2A inh inactive, PI5P4Ka inh -65, Tb PFK inh-1 inconclusive, TbPFK ATP inactive and Tb PFK inh-2 19µM.
Screening COC(=O)C1=C(c2ccc(S(C)(=O)=O)cc2)C[C@@H]2CC[C@H]1N2C(=O)NCC1CC1 returned Pin1 inh inactive, PGK inhibitor inactive, PI4K2A inh inactive and PI5P4Ka inh inactive.
For N#Cc1c(N)nc2c(c1N)CC(COc1ccccc1)O2 (configuration not stated) the results were Pin1 inh inactive, PGK inhibitor inactive, PI4K2A inh inactive, PI5P4Ka inh inactive, Tb PFK inh-1 inconclusive, TbPFK ATP inactive and Tb PFK inh-2 inactive.
For O=C(COc1ccc(Cl)cc1)NC1CN2CCC1CC2 (configuration not stated) the results were Pin1 inh inactive, PGK inhibitor inactive, PI4K2A inh inactive, PI5P4Ka inh inactive and Tb PFK inh-1 inactive.
For CC1CN(c2ccc([N+](=O)[O-])cc2Cl)CCN1 (configuration not stated) the results were Pin1 inh inactive, PGK inhibitor inactive, PI4K2A inh inactive, PI5P4Ka inh inactive, Tb PFK inh-1 9.53µM, TbPFK ATP 26.9µM and Tb PFK inh-2 30.1µM.
`CCC(=O)Nc1ccc(Cl)c(Cl)c1` gave Pin1 inh inactive, PGK inhibitor inactive, PI4K2A inh inactive and PI5P4Ka inh inactive.
`Cc1noc(C)c1CSCC(=O)Nc1ccc(C#N)c(Cl)c1` gave Pin1 inh inactive, PGK inhibitor inactive, PI4K2A inh inactive, PI5P4Ka inh inactive and Tb PFK inh-1 inactive.
Screening COP(=O)(C(=O)Nc1ccccc1)C(CC(C)C)NC(=O)OCc1ccccc1 (configuration not stated) returned PI4K2A inh inactive.
COc1ccc(C(=O)COC(=O)c2ccccc2O)c(OC)c1 was read as Pin1 inh inconclusive, PGK inhibitor inactive, PI4K2A inh inactive, PI5P4Ka inh -57, Tb PFK inh-1 6.7µM, TbPFK ATP inactive and Tb PFK inh-2 inactive.
For O=C(CSc1nnc(CNc2ccc(F)cc2)o1)N1CCCc2ccccc21 the results were Pin1 inh inactive, PGK inhibitor inactive, PI4K2A inh inactive, PI5P4Ka inh inconclusive, Tb PFK inh-1 27µM, TbPFK ATP 12µM and Tb PFK inh-2 27µM.
`Cc1ccc(S(=O)(=O)CNC(=S)c2ccc3ccccc3c2)cc1` gave Pin1 inh inactive, PGK inhibitor inactive, PI4K2A inh inactive, PI5P4Ka inh inactive, Tb PFK inh-1 inconclusive, TbPFK ATP inactive and Tb PFK inh-2 30µM.
`COC(=O)C1=C(c2ccc(OC)c(OC)c2)C[C@@H]2CC[C@H]1N2C(=O)NC1CCCCC1` gave Pin1 inh inactive, PGK inhibitor inactive, PI4K2A inh inactive, PI5P4Ka inh inactive and Tb PFK inh-1 inactive.
Screening COc1ccc(NC(=S)NC(NC(=O)CF)C(Cl)(Cl)Cl)c([N+](=O)[O-])c1 (configuration not stated) returned Pin1 inh inactive, PGK inhibitor inactive, PI4K2A inh inactive, PI5P4Ka inh inactive and Tb PFK inh-1 inactive.
O=C(/C=C1\C(=O)Nc2ccccc21)/C=C1\C(=O)Nc2ccccc21 was read as Pin1 inh inconclusive, PGK inhibitor inactive, PI4K2A inh inactive, PI5P4Ka inh -83, Tb PFK inh-1 inconclusive, TbPFK ATP 1.7µM and Tb PFK inh-2 4.8µM.
